The results in this text go back to PubChem BioAssay (Tox21).

Values joined by “and” are separate entries in the source; they are usually repeats but may differ in a detail not shown here. Identical values can stand only once. Records with an inconclusive call do not appear. The source holds several records for some structures; these can differ, active in one and inactive in another. Active and inactive are the calls of the source. Unless noted, calls follow the shape of the full dose curve.

A short description of assay [1]: Nuclear factor erythroid 2-related factor 2/antioxidant responsive element (Nrf2/ARE) small molecule agonists: qHTS cell viability counter screen in human keratinocytes (AID 1919968; active = well fitted curve in the direction sought with a large enough effect in the repeat runs; an effect the other way counts as inactive or inconclusive; also: nearly all actives have a fitted effect of over 55% in size; also: potency is read from the fitted curve at half-maximal effect). An outline of the steps: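 Measured as CellTiter-Fluor fluorescence, this readout tracks cytotoxicity in the same wells as the ARE-luciferase screen. HaCaT reporter cells (1,500/well) received compounds after a 5 h pre-incubation and were exposed for 23 h.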

Assay [2] in a line: Nuclear factor erythroid 2-related factor 2/antioxidant responsive element (Nrf2/ARE) small molecule agonists: luciferase reporter gene qHTS assay in human keratinocytes (AID 1919969). Also: nearly all actives have a fitted effect of over 35% in size. Also: potency is read from the fitted curve at half-maximal effect.
For assay [3], the target named is Gonadotropin-releasing hormone receptor (Homo sapiens) (UniProt P30968). In words: Human gonadotropin-releasing hormone receptor (GnRHR) small molecule agonists, calcium flux assay in GnRHR-HEK293 cells (AID 1920063). Also: nearly all actives have a fitted effect of over 35% in size. The essentials: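 Fluorescence kinetics (480 nm excitation, 540 nm emission; 3 min, 1 s steps) report calcium mobilisation in human GnRHR-HEK293 cells in agonist mode. Dye incubation: 1 h, 37 C.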

In assay [4] the target is KiSS-1 receptor (Homo sapiens) (UniProt Q969F8). The assay is described as follows: Human kisspeptin (KISS1R) small molecule agonists, calcium flux assay in KISS1R-HEK293 cells (AID 1920064; active = well fitted curve in the direction sought with a large enough effect in the repeat runs; an effect the other way counts as inactive or inconclusive). An outline of the steps: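 Measures KISS1R agonism through calcium-sensitive dye fluorescence in stably transfected HEK293 cells, read for 3 min after pin-tool compound delivery; 15-point titrations in triplicate.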

The nature of assay [5]: G protein-coupled receptor (GPCR) small molecule agonists, calcium flux assay: HEK293 wild type cell line counter screen (AID 1920065). An outline of the steps:
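Readout: fluorescence at 480 nm excitation/540 nm emission, sampled at 1 s intervals for 3 min. Cells had been cultured 18 h, then dye-loaded 1 h at 37 C before compound or ATP addition.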

A short description of assay [6]: p53 small molecule agonists, cell-based qHTS assay with human liver microsomes (AID 1963577).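 Also: p53 response element beta-lactamase reporter cells with liver microsomes plus NADPH.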 An outline of the steps: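 Metabolically competent format: test substances, human liver microsomes and NADPH (both 0.5 mg/mL final) incubated with p53RE-bla cells 16 h at 37 C. Beta-lactamase reporter signal then quantified by fluorescence.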
The nature of assay [7]: p53 small molecule agonists, cell-based qHTS assay with rat liver microsomes (AID 1963578). An outline of the steps: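 Each plate received p53RE-bla cells, then compound, then rat liver microsomes and NADPH (both 0.5 mg/mL final). Plates were held 16 h at 37 C, and beta-lactamase activity was detected with LiveBLAzer over 2 h.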
Assay [8] is described as follows: p53 small molecule agonists, cell-based qHTS assay with human liver microsomes: qHTS cell viability counter screen (AID 1963579). Also: nearly all actives have a fitted effect of over 45% in size. The essentials: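 Tox21 library compounds, delivered from DMSO stocks, were tested on p53RE-bla cells together with 0.5 mg/mL human liver microsomes and 0.5 mg/mL NADPH (final) over 16 h at 37 C; CellTiter-Glo luminescence served as the cytotoxicity measure.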

Assay [9] in a line: p53 small molecule agonists, cell-based qHTS assay with rat liver microsomes: qHTS cell viability counter screen (AID 1963580). Also: nearly all actives have a fitted effect of over 45% in size. Also: potency is read from the fitted curve at half-maximal effect. The essentials:
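p53RE-bla HCT-116 cells (4,000/well) rested 5 h at 37 C, then given Tox21 compounds in DMSO with rat liver microsomes (0.5 mg/mL final) plus NADPH (0.5 mg/mL final) for 16 h at 37 C. Viability read by CellTiter-Glo luminescence after 30 min at room temperature.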

Assay [10] in a line: p53 small molecule agonists, cell-based qHTS assay: qHTS cell viability counter screen (AID 1963581). Also: nearly all actives have a fitted effect of over 45% in size. Also: potency is read from the fitted curve at half-maximal effect. The essentials: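 In the same plates used for the p53 bla reporter, HCT-116 cells given compounds for 16 h at 37 C received CellTiter-Glo; luminescence was recorded 30 min later at room temperature.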
A short description of assay [11]: p53 small molecule agonists, cell-based qHTS assay (AID 1963582; active = well fitted activation curve with a large enough effect in the signal ratio in the repeat runs, not every such curve was filed as active; the % refers to the signal ratio). An outline of the steps:
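Compounds are pin-transferred in DMSO onto p53RE-bla cells and incubated 16 h at 37 C. The B/G FRET beta-lactamase substrate is then applied for 2 h at RT and fluorescence recorded.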

Assay [12] deals with 5-hydroxytryptamine receptor 2A (Homo sapiens) (UniProt P28223). The assay is described as follows: 5-hydroxytryptamine receptor 2A (HTR2A) small molecule antagonists, cell-based qHTS assay (AID 1963586). Also: nearly all actives have a fitted effect of over 45% in size. The essentials:
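Antagonist-mode intracellular calcium assay: DOI (4 nM) added after 5 min compound pre-incubation at room temperature to dye-loaded HTR2A-CHO cells. Fluorescence followed for 3 min, sampled every second.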

For assay [13] the target is unchanged. In words: 5-hydroxytryptamine receptor 2A (HTR2A) small molecule agonists, cell-based qHTS assay (AID 1963587). Also: nearly all actives have a fitted effect of over 30% in size. An outline of the steps: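 HTR2A-CHO cells, plated 18 h at 37 C/5% CO2, dye-loaded 1 h at 37 C; compounds in DMSO added by pin tool (agonist mode). Intracellular calcium flux read as kinetic fluorescence on FDSS over 2 min at 1 s intervals.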
The target in assay [14] is Muscarinic acetylcholine receptor M1 (Homo sapiens) (UniProt P11229). In words: Cholinergic receptor muscarinic 1 (CHRM1) small molecule antagonists, cell-based qHTS assay (AID 1963588). Also: nearly all actives have a fitted effect of over 40% in size. An outline of the steps: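 CHRM1-CHO calcium-flux assay, antagonist mode. Cells were seeded 18 h, dye-loaded 1 h at 37 C and given compound for 5 min at RT, then acetylcholine was added at 50nM. FDSS fluorescence was read 3 min; 15 concentrations, three runs.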

For assay [15] the target is unchanged. In words: Cholinergic receptor muscarinic 1 (CHRM1) small molecule agonists, cell-based qHTS assay (AID 1963589). Also: nearly all actives have a fitted effect of over 35% in size. The essentials: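 Each compound was tested at 15 concentrations across three independent runs on dye-loaded CHO cells stably expressing human CHRM1, reading intracellular calcium fluorescence kinetically at 1 sec intervals.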
The nature of assay [16]: cAMP Responsive Elements (CRE) small molecule agonists, cell-based qHTS assay (AID 1963590). An outline of the steps:
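Cell line: CRE-bla HEK 293T; medium DMEM/10% dialyzed FBS/0.1 mM NEAA/1 mM pyruvate/25 mM HEPES; 3 h compound exposure; beta-lactamase FRET readout after 2 h substrate loading at RT.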

The target in assay [17] is D(2) dopamine receptor (Homo sapiens) (UniProt P14416). The assay is described as follows: Dopamine D2 receptor (DRD2) small molecule agonists, cell-based qHTS assay (AID 1963594). Also: nearly all actives have a fitted effect of over 35% in size. The essentials: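 HEK293 cells stably expressing DRD2 were cultured 24 h at 37 C, then given Ro20-1724 (0.1 mM final) and compounds for 10 min at room temperature. NKH477 (200nM) was then added for 30 min. cAMP was read by HTRF.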

For assay [18] the target is unchanged. In words: Dopamine D2 receptor (DRD2) small molecule antagonists, cell-based qHTS assay (AID 1963595; active = well fitted inhibition curve with a large enough effect in the signal ratio in the repeat runs, with a control signal flat; the % refers to the signal ratio). The essentials: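 HEK293 cells stably expressing DRD2 were preincubated with 0.1 mM Ro20-1724, then with compound for 10 min at room temperature. Cells were stimulated with 200 nM NKH477 plus 12 nM quinpirole for 30 min, and cAMP was read by HTRF.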
Assay [19] can be described thus: cAMP Responsive Elements (CRE) small molecule antagonists, cell-based qHTS assay (AID 1963591; active = well fitted inhibition curve with a large enough effect in the signal ratio in the repeat runs, not every such curve was filed as active; the % refers to the signal ratio). The essentials: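 Inhibition of NKH477-driven (0.25 uM final) CRE-beta-lactamase signal in HEK293T cells, 3 h compound exposure at 37 °C, detected by FRET substrate fluorescence.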
In assay [20] the target is Beta-2 adrenergic receptor (Homo sapiens) (UniProt P07550). In words: Adrenergic beta2 receptor (ADRB2) small molecule antagonists, cell-based qHTS assay (AID 1963592). Also: series mostly up to about 92 µM; nearly all actives have a fitted effect of over 50% in size. An outline of the steps: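 Cells (CHO, stable ADRB2 overexpression) incubated 18-20hr at 37C; compounds added from DMSO; agonist mix (1nM isoproterenol, 100uM IBMX, 25uM Ro-20-1724) added; 0.5hr RT; d2-cAMP and anti-cAMP-cryptate added; 1hr RT; 665/615 nm read.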
% is scaled to controls: 0 for no effect and ±100 for the full control effect.

Sequence of Muscarinic acetylcholine receptor M1 (Homo sapiens) (P11229 whole entry, looked up): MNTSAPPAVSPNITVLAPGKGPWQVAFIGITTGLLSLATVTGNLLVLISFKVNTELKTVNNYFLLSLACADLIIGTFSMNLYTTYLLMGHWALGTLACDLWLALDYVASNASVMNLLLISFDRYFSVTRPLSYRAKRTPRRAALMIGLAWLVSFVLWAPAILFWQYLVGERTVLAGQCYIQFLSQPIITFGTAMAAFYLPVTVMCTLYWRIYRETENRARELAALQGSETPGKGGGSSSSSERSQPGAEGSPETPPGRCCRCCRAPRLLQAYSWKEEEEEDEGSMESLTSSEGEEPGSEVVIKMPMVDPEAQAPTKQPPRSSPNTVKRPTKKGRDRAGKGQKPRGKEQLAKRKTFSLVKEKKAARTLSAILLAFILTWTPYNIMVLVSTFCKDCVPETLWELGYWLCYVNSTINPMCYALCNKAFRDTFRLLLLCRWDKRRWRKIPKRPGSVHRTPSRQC
Sequence of D(2) dopamine receptor (Homo sapiens) (P14416 whole entry, looked up): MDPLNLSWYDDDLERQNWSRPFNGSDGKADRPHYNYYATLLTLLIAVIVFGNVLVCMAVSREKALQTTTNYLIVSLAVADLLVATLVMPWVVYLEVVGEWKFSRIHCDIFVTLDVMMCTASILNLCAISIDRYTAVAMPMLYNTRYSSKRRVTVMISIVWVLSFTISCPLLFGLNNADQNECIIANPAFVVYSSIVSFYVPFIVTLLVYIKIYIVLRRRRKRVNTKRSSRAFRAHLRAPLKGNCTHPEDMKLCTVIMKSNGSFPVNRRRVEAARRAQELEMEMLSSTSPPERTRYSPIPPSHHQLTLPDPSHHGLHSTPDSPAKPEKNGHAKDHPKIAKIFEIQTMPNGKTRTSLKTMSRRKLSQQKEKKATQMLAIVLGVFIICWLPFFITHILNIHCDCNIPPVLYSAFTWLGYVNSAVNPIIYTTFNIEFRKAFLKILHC
Sequence of Gonadotropin-releasing hormone receptor (Homo sapiens) (P30968 whole entry, looked up): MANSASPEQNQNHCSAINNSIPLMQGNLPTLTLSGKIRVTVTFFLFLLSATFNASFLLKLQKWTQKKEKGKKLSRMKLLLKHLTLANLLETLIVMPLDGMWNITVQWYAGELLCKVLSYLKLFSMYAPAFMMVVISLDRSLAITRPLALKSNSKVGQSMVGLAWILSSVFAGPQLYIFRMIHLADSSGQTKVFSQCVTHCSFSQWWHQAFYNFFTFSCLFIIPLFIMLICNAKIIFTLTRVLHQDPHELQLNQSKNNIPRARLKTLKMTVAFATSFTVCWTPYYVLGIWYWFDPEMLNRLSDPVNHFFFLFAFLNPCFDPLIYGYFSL
Sequence of KiSS-1 receptor (Homo sapiens) (Q969F8 whole entry, looked up): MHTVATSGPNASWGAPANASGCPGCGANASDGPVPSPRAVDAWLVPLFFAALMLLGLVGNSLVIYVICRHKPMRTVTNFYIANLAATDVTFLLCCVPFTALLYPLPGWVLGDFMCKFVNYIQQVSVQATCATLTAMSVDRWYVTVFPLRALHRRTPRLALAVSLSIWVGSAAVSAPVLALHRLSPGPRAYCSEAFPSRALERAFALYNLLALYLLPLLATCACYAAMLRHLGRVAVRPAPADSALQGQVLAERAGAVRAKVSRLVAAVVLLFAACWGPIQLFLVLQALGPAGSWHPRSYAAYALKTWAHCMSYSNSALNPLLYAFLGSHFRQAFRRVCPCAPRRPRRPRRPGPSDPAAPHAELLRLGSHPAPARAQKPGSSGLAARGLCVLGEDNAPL
Sequence of 5-hydroxytryptamine receptor 2A (Homo sapiens) (P28223 whole entry, looked up): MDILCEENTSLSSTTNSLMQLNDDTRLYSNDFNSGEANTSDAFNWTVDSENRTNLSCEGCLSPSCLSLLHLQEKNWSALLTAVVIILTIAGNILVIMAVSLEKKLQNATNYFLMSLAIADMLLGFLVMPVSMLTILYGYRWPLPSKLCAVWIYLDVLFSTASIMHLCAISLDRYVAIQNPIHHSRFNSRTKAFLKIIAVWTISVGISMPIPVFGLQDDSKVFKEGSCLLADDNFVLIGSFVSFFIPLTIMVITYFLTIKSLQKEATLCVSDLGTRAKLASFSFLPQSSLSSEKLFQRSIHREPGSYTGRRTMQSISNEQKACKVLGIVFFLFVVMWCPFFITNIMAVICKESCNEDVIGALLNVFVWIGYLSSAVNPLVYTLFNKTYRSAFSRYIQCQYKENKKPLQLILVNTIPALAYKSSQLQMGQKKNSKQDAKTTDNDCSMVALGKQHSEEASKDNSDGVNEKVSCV
Sequence of Beta-2 adrenergic receptor (Homo sapiens) (P07550 whole entry, looked up): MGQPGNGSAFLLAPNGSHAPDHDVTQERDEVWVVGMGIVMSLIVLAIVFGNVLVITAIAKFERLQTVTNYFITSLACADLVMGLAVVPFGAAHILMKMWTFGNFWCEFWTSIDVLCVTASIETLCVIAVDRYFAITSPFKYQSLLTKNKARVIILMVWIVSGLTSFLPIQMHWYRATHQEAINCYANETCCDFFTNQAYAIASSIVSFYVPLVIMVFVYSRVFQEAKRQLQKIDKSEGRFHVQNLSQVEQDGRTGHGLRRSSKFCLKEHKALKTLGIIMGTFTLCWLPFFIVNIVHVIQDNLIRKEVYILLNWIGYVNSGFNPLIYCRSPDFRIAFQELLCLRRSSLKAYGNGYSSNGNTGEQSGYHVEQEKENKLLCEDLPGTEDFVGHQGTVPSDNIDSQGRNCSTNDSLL

Regarding `N[C@@H](CSSC[C@H](N)C(=O)O)C(=O)O`, the activity change, negative = cytotoxicity in assay [1] was -0.627% [at 0.349 µM] (inactive); in [8] it was 1.19% [at 0.249 µM] (inactive); in assay [9], -2.37% [at 0.249 µM] (inactive); in assay [10], 0.512% [at 0.249 µM] (inactive). The Potency in assay [2] was 376 nM (active). The activity change in [3] is 1.59% [at 0.217 µM, stronger effect = higher value] (inactive). Also, the activation was -0.737% [at 0.29 µM] (inactive) in assay [4]; -0.257% [at 0.217 µM] (inactive) in assay [5]; 0.648% [at 0.249 µM] (inactive) in assay [6]; -1.5% [at 0.249 µM] (inactive) in assay [7]; 2.6% [at 0.249 µM] (inactive) in assay [11]; 4.74% [at 0.292 µM] (inactive) in [13]. The activation in assay [15] is 1.52% [at 0.29 µM] (inactive); in [16], 0.0077% [at 0.349 µM] (inactive); in assay [17], -4.71% [at 0.349 µM] (inactive). The activity, negative = inhibition in assay [12] was -6.07% [at 0.233 µM] (inactive); in [14] it was 11.3% [at 0.232 µM] (inactive). Further, the activity change, negative = inhibition in assay [18] was 5.54% [at 0.348 µM] (inactive).

Turning to `CC(C)(C)C(=O)C1C(=O)c2ccccc2C1=O`, the Potency result in [1], in [2], in assay [3], in [4], in [5] and in assay [6] was “inactive” throughout. For the same compound, the Potency result in assay [7], in assay [8], in [9], in assay [10], in assay [11] and in [12] was “inactive” in each case. In addition, the Potency entry in [13], in [14], in assay [15], in assay [19], in assay [20] and in assay [17] was “inactive” in each case. In assay [18], the Potency entry is “inactive”.

For the compound `Clc1ccc2c(Cl)ccnc2c1`, the Potency result in assay [1], in assay [2], in assay [3], in [4], in assay [5] and in assay [6] was “inactive” throughout. The Potency entry in assay [7], in [8], in [9], in assay [10], in assay [11] and in assay [12] was “inactive” in each case. Moreover, the Potency entry in assay [13], in assay [14], in [15], in assay [19], in [20] and in assay [17] was “inactive” throughout. The Potency entry in assay [18] was “inactive”.

For `CN(C)CCCN(C)CCCN(C)C`, the Potency entry in [1], in assay [2], in assay [3], in assay [4], in assay [5] and in assay [6] was “inactive” throughout. Moreover, the Potency result in assay [7], in assay [8], in [9], in [10], in assay [11] and in assay [12] was “inactive” throughout. Further, the Potency entry in assay [13], in assay [14], in assay [15], in [19], in assay [20] and in [17] was “inactive” in each case.

`CC(=O)Oc1ccccc1C(=O)Nc1ncc([N+](=O)[O-])s1`: the Potency in assay [1] is 55.6 µM (active); in assay [2] it was 39.3 µM (active) and 29.8 µM (active); in assay [9], 41.6 µM (active) and inactive; in assay [10], 11.7 µM (active). The Potency entry in assay [3], in [4], in assay [5], in assay [6], in assay [7] and in assay [8] was “inactive” throughout. Besides, the Potency result in assay [11], in assay [12], in [13], in assay [14], in assay [15] and in [20] was “inactive” throughout. Moreover, the Potency entry in assay [17] and in assay [18] was “inactive” in each case.
